# PubChem BioAssay (NCI)
# The panel holds about 79,000 compounds, 15% with a hit somewhere; the sample as a whole holds those more often. Unmarked numbers belong to inactive results. Calls of active or inactive are those of the source. No stated cut-off is given here; in the data, active means growth inhibition above about 70%; inactive means the rest.
# Legend:
# [1] = NCI Yeast Anticancer Drug Screen. Data for the rad52 strain (AID 147);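 further: 0% = growth of vehicle-treated control cultures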; conditions: S. cerevisiae rad52 mutant growth inhibition, active compounds read high
# In short: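 Read-out: growth inhibition versus vehicle-treated controls. Cells were a DNA repair-deficient yeast strain treated with compounds.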
# [2] = NCI Yeast Anticancer Drug Screen. Data for the wt1 strain (AID 149);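 further: 0% = growth of vehicle-treated wt1 cultures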; conditions: S. cerevisiae wt1 strain (SPY 50644) growth inhibition, active compounds read high
# In short: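 Growth inhibition read against vehicle controls after compound exposure of the wt1 yeast strain.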
# [3] = NCI Yeast Anticancer Drug Screen. Data for the rad50EPP+ strain (AID 151);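 further: 0% = growth of vehicle-treated control cultures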; conditions: S. cerevisiae rad50 mutant strain, active compounds read high
# In short: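 Growth inhibition read against vehicle controls in rad50EPP+ yeast, a strain altered in DNA damage repair, after compound exposure.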
# [4] = NCI Yeast Anticancer Drug Screen. Data for the mgt1 strain (AID 153); conditions: S. cerevisiae mgt1 mutant growth inhibition, active compounds read high
# In short: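 mgt1 yeast grown with test compound; read-out is growth inhibition versus vehicle-treated cultures.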
# [5] = NCI Yeast Anticancer Drug Screen. Data for the rad50 strain (AID 155);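 further: 0% = growth of vehicle-only cultures of the same strain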; conditions: S. cerevisiae rad50 strain growth inhibition, active compounds read high
# In short: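 Readout: growth inhibition relative to vehicle-treated cultures. Compound exposure was carried out in a genetically defined yeast strain deficient in DNA damage repair.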
# [6] = NCI Yeast Anticancer Drug Screen. Data for the mec2-1 strain (AID 157); conditions: S. cerevisiae mec2-1 strain, active compounds read high
# In short: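 Yeast mec2-1 mutant treated with compound. Readout: growth inhibition vs vehicle controls.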
# [7] = NCI Yeast Anticancer Drug Screen. Data for the rad14 strain (AID 159);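 further: 0% = growth of vehicle-treated control cultures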; conditions: S. cerevisiae rad14 strain growth inhibition, active compounds read high
# In short: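 Growth inhibition vs vehicle controls; genetically altered yeast strain (DNA damage repair defect) treated with test compounds.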
# [8] = NCI Yeast Anticancer Drug Screen. Data for the sgs1 mgt1 strain (AID 161);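 further: 0% = growth of cultures given vehicle only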; conditions: S. cerevisiae sgs1 mgt1 strain, active compounds read high
# In short: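 Mutant yeast exposed to compound; growth scored against vehicle-only wells.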
# [9] = NCI Yeast Anticancer Drug Screen. Data for the CLN2oe strain (AID 163);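 further: 0% = growth of vehicle-only control cultures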; conditions: S. cerevisiae CLN2oe strain, active compounds read high
# In short: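 Read-out: yeast growth inhibition, expressed relative to vehicle-only controls. The strain bears an engineered cell-cycle alteration.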
# [10] = NCI Yeast Anticancer Drug Screen. Data for the cln2 rad14 strain (AID 165);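 further: 0% = growth equal to vehicle treated cultures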; conditions: S. cerevisiae cln2 rad14 strain, active compounds read high
# In short: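 cln2 rad14 yeast strain; compound exposure; growth inhibition read vs vehicle controls.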
# [11] = NCI Yeast Anticancer Drug Screen. Data for the bub3 strain (AID 167); conditions: S. cerevisiae bub3 mutant strain, active compounds read high
# In short: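 Readout: yeast growth inhibition, expressed relative to vehicle-only wells. The test organism is a mutant strain from a panel with lesions in DNA repair or checkpoint genes.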
# [12] = NCI Yeast Anticancer Drug Screen. Data for the wt2 strain (AID 169);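 further: 0% = growth of vehicle-treated yeast cultures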; conditions: S. cerevisiae wt2 strain growth inhibition, active compounds read high
# In short: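 Read-out: growth inhibition versus vehicle-treated control cultures after compound exposure of the yeast strain.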
# [13] = NCI Yeast Anticancer Drug Screen. Data for the mlh1 strain (AID 171);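 further: 0% = growth of vehicle-treated control cultures of the same strain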; conditions: S. cerevisiae mlh1 strain growth inhibition, active compounds read high
# In short: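 Read-out: growth inhibition versus vehicle controls. Strain: engineered yeast with a defined DNA repair or cell cycle defect, compound-treated.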
# [14] = NCI Yeast Anticancer Drug Screen. Data for the sgs1 strain (AID 173);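 further: 0% = growth of vehicle-only control cultures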; conditions: S. cerevisiae sgs1 mutant, active compounds read high
# In short: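 Read-out: yeast growth inhibition relative to vehicle controls, following compound exposure of a strain with a defined DNA repair/cell cycle alteration.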
# [15] = NCI Yeast Anticancer Drug Screen. Data for the mlh1 rad18 strain (AID 175); conditions: S. cerevisiae mlh1 rad18 strain growth inhibition, active compounds read high
# In short: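 Yeast w/ defined DNA-repair lesions; compound exposure; growth vs vehicle controls → % inhibition.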
# [16] = NCI Yeast Anticancer Drug Screen. Data for the rad18 strain (AID 177); conditions: S. cerevisiae rad18 mutant growth inhibition, active compounds read high
# In short: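 Readout: growth inhibition vs vehicle controls. Cells: genetically altered yeast strain, DNA repair defect.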
# [17] = at 5.0 µM (retest, dose inferred, filed as 0.5)
# [18] = at 50.0 µM (retest, dose inferred, filed as 5.0)
smiles,measurement,setting,value
Cc1cccc2c1nc1ccc(Cl)cc1[n+]2C,growth inhibition,[1]; at 1.2 µM,0%
same,growth inhibition,[1]; at 3.7 µM,9%
same,growth inhibition,[1]; at 11.0 µM,79% (active)
same,growth inhibition,[1]; at 33.0 µM,98% (active)
same,growth inhibition,[1]; at 100.0 µM,97% (active)
same,growth inhibition,[2]; at 1.2 µM,-1%
same,growth inhibition,[2]; at 3.7 µM,4%
same,growth inhibition,[2]; at 11.0 µM,41%
same,growth inhibition,[2]; at 33.0 µM,97% (active)
same,growth inhibition,[2]; at 100.0 µM,96% (active)
same,growth inhibition,[3]; at 1.2 µM,-4%
same,growth inhibition,[3]; at 3.7 µM,4%
same,growth inhibition,[3]; at 11.0 µM,64%
same,growth inhibition,[3]; at 33.0 µM,93% (active)
same,growth inhibition,[3]; at 100.0 µM,95% (active)
same,growth inhibition,[4]; at 1.2 µM,0%
same,growth inhibition,[4]; at 3.7 µM,7%
same,growth inhibition,[4]; at 11.0 µM,59%
same,growth inhibition,[4]; at 33.0 µM,98% (active)
same,growth inhibition,[4]; at 100.0 µM,98% (active)
same,growth inhibition,[5]; at 1.2 µM,2%
same,growth inhibition,[5]; at 3.7 µM,9%
same,growth inhibition,[5]; [17],11%
same,growth inhibition,[5]; at 11.0 µM,84% (active)
same,growth inhibition,[5]; at 33.0 µM,96% (active)
same,growth inhibition,[5]; [18],96% (active)
same,growth inhibition,[5]; at 50.0 µM,98% (active)
same,growth inhibition,[5]; at 100.0 µM,97% (active)
same,growth inhibition,[6]; at 1.2 µM,1%
same,growth inhibition,[6]; at 3.7 µM,18%
same,growth inhibition,[6]; [17],3%
same,growth inhibition,[6]; at 11.0 µM,85% (active)
same,growth inhibition,[6]; at 33.0 µM,96% (active)
same,growth inhibition,[6]; [18],96% (active)
same,growth inhibition,[6]; at 50.0 µM,98.8% (active)
same,growth inhibition,[6]; at 100.0 µM,97% (active)
same,growth inhibition,[7]; at 1.2 µM,2%
same,growth inhibition,[7]; at 3.7 µM,8%
same,growth inhibition,[7]; at 11.0 µM,57%
same,growth inhibition,[7]; at 33.0 µM,97% (active)
same,growth inhibition,[7]; at 100.0 µM,97% (active)
same,growth inhibition,[8]; [17],26%
same,growth inhibition,[8]; [18],97% (active)
same,growth inhibition,[8]; at 50.0 µM,98.8% (active)
same,growth inhibition,[9]; at 1.2 µM,-5%
same,growth inhibition,[9]; at 3.7 µM,-4%
same,growth inhibition,[9]; at 11.0 µM,89% (active)
same,growth inhibition,[9]; at 33.0 µM,96% (active)
same,growth inhibition,[9]; at 100.0 µM,95% (active)
same,growth inhibition,[10]; [17],4%
same,growth inhibition,[10]; [18],95% (active)
same,growth inhibition,[10]; at 50.0 µM,96.5% (active)
same,growth inhibition,[11]; at 1.2 µM,0%
same,growth inhibition,[11]; at 3.7 µM,10%
same,growth inhibition,[11]; [17],0%
same,growth inhibition,[11]; at 11.0 µM,82% (active)
same,growth inhibition,[11]; at 33.0 µM,95% (active)
same,growth inhibition,[11]; [18],94% (active)
same,growth inhibition,[11]; at 50.0 µM,98% (active)
same,growth inhibition,[11]; at 100.0 µM,96% (active)
same,growth inhibition,[12]; at 1.2 µM,-2%
same,growth inhibition,[12]; at 3.7 µM,2%
same,growth inhibition,[12]; at 11.0 µM,92% (active)
same,growth inhibition,[12]; at 33.0 µM,97% (active)
same,growth inhibition,[12]; at 100.0 µM,95% (active)
same,growth inhibition,[13]; at 1.2 µM,-3%
same,growth inhibition,[13]; at 3.7 µM,7%
same,growth inhibition,[13]; at 11.0 µM,82% (active)
same,growth inhibition,[13]; at 33.0 µM,97% (active)
same,growth inhibition,[13]; at 100.0 µM,97% (active)
same,growth inhibition,[14]; at 1.2 µM,3%
same,growth inhibition,[14]; at 3.7 µM,13%
same,growth inhibition,[14]; at 11.0 µM,89% (active)
same,growth inhibition,[14]; at 33.0 µM,97% (active)
same,growth inhibition,[14]; at 100.0 µM,97% (active)
same,growth inhibition,[15]; [17],25%
same,growth inhibition,[15]; [18],95% (active)
same,growth inhibition,[15]; at 50.0 µM,98.3% (active)
same,growth inhibition,[16]; at 1.2 µM,25%
same,growth inhibition,[16]; at 3.7 µM,62%
same,growth inhibition,[16]; at 11.0 µM,91% (active)
same,growth inhibition,[16]; at 33.0 µM,97% (active)
same,growth inhibition,[16]; at 100.0 µM,96% (active)
C/C(=N\Nc1ccc([N+](=O)[O-])cc1[N+](=O)[O-])c1sc(-n2nc(-c3ccccc3)cc2-c2ccccc2)nc1C,growth inhibition,[1]; at 1.2 µM,-1%
same,growth inhibition,[1]; at 3.7 µM,13%
same,growth inhibition,[1]; at 11.0 µM,7%
same,growth inhibition,[1]; at 33.0 µM,0%
same,growth inhibition,[1]; at 100.0 µM,26%
same,growth inhibition,[2]; at 1.2 µM,-21%
same,growth inhibition,[2]; at 3.7 µM,-4%
same,growth inhibition,[2]; at 11.0 µM,-13%
same,growth inhibition,[2]; at 33.0 µM,-1%
same,growth inhibition,[2]; at 100.0 µM,-4%
same,growth inhibition,[3]; at 1.2 µM,7%
same,growth inhibition,[3]; at 3.7 µM,22%
same,growth inhibition,[3]; at 11.0 µM,27%
same,growth inhibition,[3]; at 33.0 µM,50%
same,growth inhibition,[3]; at 100.0 µM,59%
same,growth inhibition,[4]; at 1.2 µM,18%
same,growth inhibition,[4]; at 3.7 µM,6%
same,growth inhibition,[4]; at 11.0 µM,6%
same,growth inhibition,[4]; at 33.0 µM,32%
same,growth inhibition,[4]; at 100.0 µM,60%
same,growth inhibition,[5]; at 1.2 µM,-1%
same,growth inhibition,[5]; at 3.7 µM,0%
same,growth inhibition,[5]; [17],25%
same,growth inhibition,[5]; at 11.0 µM,-15%
same,growth inhibition,[5]; at 33.0 µM,4%
same,growth inhibition,[5]; [18],62%
same,growth inhibition,[5]; at 50.0 µM,80% (active)
same,growth inhibition,[5]; at 100.0 µM,10%
same,growth inhibition,[6]; at 1.2 µM,11%
same,growth inhibition,[6]; at 3.7 µM,16%
same,growth inhibition,[6]; [17],0%
same,growth inhibition,[6]; at 11.0 µM,15%
same,growth inhibition,[6]; at 33.0 µM,22%
same,growth inhibition,[6]; [18],16%
same,growth inhibition,[6]; at 50.0 µM,66%
same,growth inhibition,[6]; at 100.0 µM,34%
same,growth inhibition,[7]; at 1.2 µM,-7%
same,growth inhibition,[7]; at 3.7 µM,-13%
same,growth inhibition,[7]; at 11.0 µM,-15%
same,growth inhibition,[7]; at 33.0 µM,-9%
same,growth inhibition,[7]; at 100.0 µM,-6%
same,growth inhibition,[8]; [17],11%
same,growth inhibition,[8]; [18],57%
same,growth inhibition,[8]; at 50.0 µM,75.3% (active)
same,growth inhibition,[9]; at 1.2 µM,8%
same,growth inhibition,[9]; at 3.7 µM,12%
same,growth inhibition,[9]; at 11.0 µM,9%
same,growth inhibition,[9]; at 33.0 µM,18%
same,growth inhibition,[9]; at 100.0 µM,26%
same,growth inhibition,[10]; [17],29%
same,growth inhibition,[10]; [18],34%
same,growth inhibition,[10]; at 50.0 µM,61.6%
same,growth inhibition,[11]; at 1.2 µM,15%
same,growth inhibition,[11]; at 3.7 µM,25%
same,growth inhibition,[11]; [17],31%
same,growth inhibition,[11]; at 11.0 µM,46%
same,growth inhibition,[11]; at 33.0 µM,42%
same,growth inhibition,[11]; [18],74% (active)
same,growth inhibition,[11]; at 50.0 µM,79% (active)
same,growth inhibition,[11]; at 100.0 µM,62%
same,growth inhibition,[12]; at 1.2 µM,-21%
same,growth inhibition,[12]; at 3.7 µM,-22%
same,growth inhibition,[12]; at 11.0 µM,-25%
same,growth inhibition,[12]; at 33.0 µM,-11%
same,growth inhibition,[12]; at 100.0 µM,68%
same,growth inhibition,[13]; at 1.2 µM,1%
same,growth inhibition,[13]; at 3.7 µM,-15%
same,growth inhibition,[13]; at 11.0 µM,-16%
same,growth inhibition,[13]; at 33.0 µM,5%
same,growth inhibition,[13]; at 100.0 µM,25%
same,growth inhibition,[14]; at 1.2 µM,0%
same,growth inhibition,[14]; at 3.7 µM,6%
same,growth inhibition,[14]; at 11.0 µM,13%
same,growth inhibition,[14]; at 33.0 µM,11%
same,growth inhibition,[14]; at 100.0 µM,25%
same,growth inhibition,[15]; [17],24%
same,growth inhibition,[15]; [18],60%
same,growth inhibition,[15]; at 50.0 µM,79.3% (active)
same,growth inhibition,[16]; at 1.2 µM,-9%
same,growth inhibition,[16]; at 3.7 µM,11%
same,growth inhibition,[16]; at 11.0 µM,14%
same,growth inhibition,[16]; at 33.0 µM,24%
same,growth inhibition,[16]; at 100.0 µM,36%
